PubChem BioAssay
Activity calls are given as the source filed them. Unless noted, no rule for the calls is given here.

Columns and labels:
[1] = system: Wnt5a (protein binding on small-molecule microarray); assay: small molecules binding Wnt5a protein – biophysical, small-molecule microarray, 635/667 nm fluorescence, primary screen (AID 1142); details: 635 nm fluorescence, higher = more signal;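 also: fluorescence read at 667 nm with signal to noise per printed feature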
[2] = ATP-based viability of Huh7 replicon cells – cell-based, CellTiter-Glo luminescence, basal, 48 h, cytotoxicity control for HCV replication inhibitor project, primary screen (AID 1143); details: higher = more signal, called active from +8 up or from −8 down;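 also: Huh7 hepatoma cells carrying a hepatitis C replication reporter with no stimulus; test concentration not given here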
[3] = Pseudomonas biofilm growth suppression – PAO1 strain, BacTiter-Glo luminescence, LB-PBS, primary screen (AID 1144); details: P. aeruginosa PAO1 biofilm, 12 h, higher = more signal
[4] = basal CRE-LacZ reporter activity in PC12 – cell-based, unstimulated, primary screen (AID 1145); details: no forskolin, luminescence, 4.5 h, higher = more signal, called active from +8 up or from −8 down
[5] = forskolin-driven CRE-LacZ activity in PC12 – cell-based, CRE-LacZ reporter, forskolin-stimulated, primary screen (AID 1146); details: luminescence, 4.5 h, higher = more signal, called active from +8 up or from −8 down;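 also: PC12 cells with 6xCRE LacZ reporter stimulated by forskolin 10 µM; beta-galactosidase reporter signal reflecting CREB driven transcription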
[6] = target: Streptavidin (Streptomyces avidinii) (UniProt P22629); assay: compounds binding control protein streptavidin – biophysical, small-molecule microarray, 635/667 nm fluorescence, artefact control for SMM compound annotation, primary screen (AID 1147); details: higher = more signal;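 also: signal reflects streptavidin binding to arrayed compounds as a control protein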
[7] = probe aInhba binding on compound microarray – biochemical, small-molecule microarray, 635/667 nm fluorescence, primary screen (AID 1148); details: higher = more signal;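 also: score merges 667nm spot fluorescence with signal-to-noise for antibody binding to printed compounds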
Torsin-1A (Homo sapiens) [8] = target: Torsin-1A (Homo sapiens) (UniProt O14656); assay: TOR1A wild-type binding on microarray – cell lysate, small-molecule microarray, lysate, 635/667 nm, primary screen (AID 1149); details: COS7 hTOR1A-WT lysate, 635 nm fluorescence, higher = more signal
Torsin-1A (Homo sapiens) [9] = target: Torsin-1A (Homo sapiens) (UniProt O14656); assay: torsin A mutant lysate binding on microarrays – cell lysate, small-molecule microarray, COS7 lysate, 635/667 nm fluorescence, primary screen (AID 1150); details: COS7 hTOR1A mutant lysate, 635 nm fluorescence, higher = more signal;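 also: score pools 667 nm emission and signal to noise measuring lysate protein binding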
[10] = system: Sonic hedgehog protein (Shh); assay: Sonic hedgehog microarray binding compounds – biochemical, small-molecule microarray, 635/667 nm fluorescence, primary screen (AID 1151); details: 635 nm fluorescence, higher = more signal;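 also: Shh protein binding to compounds spotted on small-molecule microarray slides; score combines spot fluorescence intensity with signal-to-noise across triplicate slides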

Chain of Torsin-1A (Homo sapiens) (O14656 whole entry, looked up): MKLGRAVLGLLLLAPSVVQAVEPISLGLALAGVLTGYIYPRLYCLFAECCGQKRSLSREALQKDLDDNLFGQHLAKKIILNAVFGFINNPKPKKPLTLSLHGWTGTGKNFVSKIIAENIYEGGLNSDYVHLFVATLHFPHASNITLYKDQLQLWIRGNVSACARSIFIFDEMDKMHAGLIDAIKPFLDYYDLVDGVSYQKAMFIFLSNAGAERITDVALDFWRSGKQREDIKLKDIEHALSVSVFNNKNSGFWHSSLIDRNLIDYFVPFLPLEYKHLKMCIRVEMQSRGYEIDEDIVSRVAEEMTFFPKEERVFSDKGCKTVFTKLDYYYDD
Chain of Streptavidin (Streptomyces avidinii) (P22629 whole entry, looked up): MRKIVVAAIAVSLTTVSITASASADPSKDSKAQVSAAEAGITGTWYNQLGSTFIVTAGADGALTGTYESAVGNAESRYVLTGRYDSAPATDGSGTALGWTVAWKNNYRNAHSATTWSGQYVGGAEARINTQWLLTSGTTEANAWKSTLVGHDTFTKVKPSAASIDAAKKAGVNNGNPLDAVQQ

Compound | composite z-score [1] | z-score [2] | z-score [3] | z-score [4] | z-score [5] | composite z-score [6] | composite z-score [7] | composite z-score (Torsin-1A (Homo sapiens) [8]) | composite z-score (Torsin-1A (Homo sapiens) [9]) | composite z-score [10]
CC(=O)OC[C@H]1O[C@H](CCON=C2[C@H]3CCn4c(=O)n(-c5ccccc5)c(=O)n4[C@H]3[C@H](O)[C@@H]3O[C@H]23)C=C[C@@H]1OC(C)=O | 0.282 | -1.89 (inactive) | 2.23 (inactive) | -0.152 (inactive) | -0.0763 (inactive) | -0.0465 | -0.0791 | -0.299 | 0.0319 | 0.789
CC(C)=NOC[C@@H](C)[C@H](OCc1ccccc1)C(C)C | -0.437 | 0.563 (inactive) | -0.181 (inactive) | 1.17 (inactive) | 0.112 (inactive) | 0.0253 | -0.128 | -0.522 | -0.31 | -0.448
CCOC(=O)[C@H](CC(C)C)NC(=O)CCC1CC(OC(=O)NCc2ccc3c(c2)OCO3)CC2(CCCC(COC(=O)NCC3CCCCC3)O2)O1 (stereo not given in full) | 0.222 | -1.86 (inactive) | -0.0968 (inactive) | -0.0732 (inactive) | 0.389 (inactive) | 0.354 | 0.0471 | 0.0886 | 0.392 | 1.52
C=CC[C@@H]1C=C[C@H](ON=C(C)CCC(=O)OC[C@H]2O[C@H](C#Cc3ccccc3)C=C[C@@H]2Oc2ccc(C)cc2)[C@@H](CO)O1 | 0.0897 | -0.273 (inactive) | 0.0915 (inactive) | -0.306 (inactive) | 0.435 (inactive) | 0.635 | -0.0375 | 0.569 | 0.185 | 0.795
C=Cc1ccc([C@H]2N[C@H](C(=O)O)CC[C@@H]2C)cc1 | -0.0905 | 0.369 (inactive) | 0.53 (inactive) | -0.346 (inactive) | 0.179 (inactive) | -0.536 | -0.0714 | -0.188 | 0.307 | 0.36
COC(=O)[C@@H]1CC[C@H](C)[C@@H](c2ccc(C)cc2)N1C(=O)c1ccc(C=NO[C@H](C)c2cn([C@H](CO)Cc3ccccc3)nn2)cc1 | 0.247 | -0.63 (inactive) | 0.0292 (inactive) | 8.24 (active) | 0.371 (inactive) | 0.0407 | 0.288 | 0.278 | 0.277 | 0.682
CCOC(=O)NN=C1C[C@@H](O)[C@@H](O)[C@@H]2[C@@H]3C(=O)N(c4cccc(Oc5ccccc5)c4)C(=O)[C@@H]3CC[C@@H]12 | 0.0449 | -1.49 (inactive) | 0.362 (inactive) | -0.201 (inactive) | -0.252 (inactive) | -0.343 | -0.178 | 0.986 | 0.139 | -0.438
O=C(NN=C1C[C@@H](O)[C@@H](O)[C@@H]2[C@@H]3C(=O)N(C[C@@H]4CCCO4)C(=O)[C@@H]3CC[C@H]12)OCc1ccccc1 | -0.222 | 0.348 (inactive) | 0.458 (inactive) | -0.834 (inactive) | -0.105 (inactive) | 0.281 | -0.341 | 0.146 | 0.219 | -0.824
CO[C@@H]1COC(=O)[C@H](CCSC)NC(=O)CC=C[C@@H](C)COC(=O)[C@H](C)NC(=O)CC=C[C@H]1C | 0.312 | 0.208 (inactive) | 0.0303 (inactive) | 1.97 (inactive) | -0.306 (inactive) | -0.793 | -0.103 | 1.49 | 0.152 | 1.46
COC(=O)CC=C[C@@H](C)[C@@H](C=NO[C@@H]1O[C@H](COC(C)=O)[C@@H](OC(C)=O)[C@H](OC(C)=O)[C@H]1OC(C)=O)OC | 0.359 | 0.36 (inactive) | -0.743 (inactive) | 0.834 (inactive) | 0.0774 (inactive) | -0.769 | -0.165 | 0.698 | 0.32 | 0.0568
CCOC(=O)[C@H](CC(C)C)NC(=O)CCC1CC(OC(=O)NCCc2ccc(F)cc2)CC2(CCCC(COC(=O)NCCOc3ccccc3)O2)O1 (stereo not given in full) | 0.32 | -1.81 (inactive) | -0.446 (inactive) | 0.469 (inactive) | 0.127 (inactive) | 0.939 | 0.336 | 0.0137 | 0.15 | 1.01
CON=CC[C@@H]1C=C[C@H](OC(C)=O)[C@@H](COC(C)=O)O1 | 0.474 | 0.544 (inactive) | 0.667 (inactive) | -0.403 (inactive) | 0.46 (inactive) | -0.0091 | 0.102 | 0.611 | 0.592 | 0.783
COc1cccc([C@H]2Oc3ccc(OC)cc3C(=NOC[C@@H](C)[C@H](OCc3ccccc3)C(C)C)[C@@H]2O)c1 | 0.276 | -0.324 (inactive) | 0.508 (inactive) | 0.666 (inactive) | 0.649 (inactive) | -0.234 | -0.106 | 0.577 | 0.83 | 0.115
